Molecules are shown by their SMILES. Compounds without any hit were thinned out: in the full panel of roughly 83,000, 20% have a hit.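 In brief: 96-well plates, 48 h treatment, single concentration, percent growth endpoint.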 Unmarked numbers belong to inactive results. Active and inactive are the calls of the source. How the source made its calls: active means growth percent below 10; inactive means the rest.

Some test systems named below: HCT-15 colon; HT29 colon; SNB-75 CNS; SNB-19 CNS; U251 CNS; PC-3 prostate; SK-MEL-5 melanoma; UACC-62 melanoma; LOX IMVI melanoma; SK-MEL-28 melanoma; SK-MEL-2 melanoma; EKVX NSCLC; SN12C renal; UO-31 renal; TK-10 renal; ACHN renal; CAKI-1 renal; A498 renal; CCRF-CEM leukemia; MOLT-4 leukemia.
Test in all cases: NCI-60 one-dose screen, 48 h (100 = growth as untreated, 0 = no growth, -100 = all killed)
Conditions in all cases: 10 µM unless noted

Take `COc1cc2cc(NCc3ccncc3)nc(C)c2cc1OC`: the growth in the test on HCT-15 colon was 82.9%; in the test on HT29 colon, 91.6%; with SNB-75 CNS, 97%; in the test with SNB-19 CNS it was 93.8%; in the test with U251 CNS it was 78.5%; in the test with PC-3 prostate it was 77.8%. Besides, the growth was 95.2% with SK-MEL-5 melanoma; 97.8% with UACC-62 melanoma; 88% in the test on LOX IMVI melanoma; 99.2% with SK-MEL-28 melanoma; 100% in the test on SK-MEL-2 melanoma; 96.3% in the test on EKVX NSCLC. The growth in the test on SN12C renal was 97.1%; in the test on UO-31 renal it was 89.8%; in the test on TK-10 renal it was 83.5%; in the test with ACHN renal, 101%; in the test on CAKI-1 renal, 82.3%; in the test with A498 renal, 72.4%. Besides, the results for the growth in the test on CCRF-CEM leukemia and in the test with MOLT-4 leukemia were 112% and 109%, respectively.

As for `O=C(Cc1ccc(F)cc1)c1ccccc1`, the growth in the test on HCT-15 colon was 108%; with HT29 colon it was 109%; with SNB-75 CNS it was 100%; in the test with SNB-19 CNS it was 109%; in the test on U251 CNS it was 106%; in the test on PC-3 prostate, 91.4%. For the same compound, the growth is 110% with SK-MEL-5 melanoma; 106% with UACC-62 melanoma; 102% with LOX IMVI melanoma; 114% with SK-MEL-28 melanoma; 114% in the test with SK-MEL-2 melanoma; 113% in the test on EKVX NSCLC. The growth with SN12C renal is 99.4%; with UO-31 renal it was 95.6%; in the test with TK-10 renal it was 104%; with ACHN renal, 110%; in the test with CAKI-1 renal, 106%; in the test with A498 renal it was 99.8%. In addition, the growth in the test on CCRF-CEM leukemia is 88%; in the test on MOLT-4 leukemia, 93.1%.

Consider `CCOC(=O)c1c(-c2ccc(C)cc2)c(C#N)c(=O)n(-c2cccc(C(F)(F)F)c2)c1N`, for which the growth was 101% with HCT-15 colon; 111% in the test with HT29 colon; 76.3% in the test on SNB-75 CNS; 88.8% in the test on SNB-19 CNS; 102% with U251 CNS; 110% with PC-3 prostate. Besides, the growth was 101% with SK-MEL-5 melanoma; 99% in the test on UACC-62 melanoma; 96.9% in the test on LOX IMVI melanoma; 102% in the test with SK-MEL-28 melanoma; 116% with SK-MEL-2 melanoma; 98.8% in the test on EKVX NSCLC. Further, the growth in the test with SN12C renal is 95.1%; in the test with UO-31 renal it was 81.6%; in the test on TK-10 renal, 112%; in the test on ACHN renal it was 96.7%; in the test on CAKI-1 renal, 91.2%; with A498 renal, 106%. For the same compound, the growth in the test on CCRF-CEM leukemia was 101%; in the test on MOLT-4 leukemia, 104%.

For `Nc1ncc(-c2ccc3ncnc(N4CCc5ccc(Cl)cc54)c3c2)cc1C(F)(F)F`, the growth in the test with HCT-15 colon was 14.9%; in the test with HT29 colon, 9.27% (active); with SNB-75 CNS, -23.4% (active); in the test with SNB-19 CNS, 32.7%; with U251 CNS it was 28.4%; in the test on PC-3 prostate it was 15.4%. In addition, the growth with SK-MEL-5 melanoma is 22.6%; in the test with UACC-62 melanoma, 10.5%; in the test with LOX IMVI melanoma, 11.7%; with SK-MEL-28 melanoma it was 28.7%; with SK-MEL-2 melanoma, 14.1%; in the test on EKVX NSCLC it was 6.87% (active). The growth is 20.6% in the test on SN12C renal; -12% (active) with UO-31 renal; -3.58% (active) in the test on TK-10 renal; 11% in the test with ACHN renal; -9.77% (active) in the test on CAKI-1 renal; -62.5% (active) in the test on A498 renal. The growth was 21.6% in the test with CCRF-CEM leukemia and 7.2% (active) in the test on MOLT-4 leukemia.

`COc1ccc(N2CCN(S(=O)(=O)c3oc(-c4ccccc4)nc3C#N)CC2)cc1`: the growth in the test with HCT-15 colon was 9.51% (active); with HT29 colon, 50.6%; with SNB-75 CNS, 93.4%; in the test with SNB-19 CNS, 92.2%; in the test with U251 CNS, 88.2%; in the test on PC-3 prostate, 92%. The growth with SK-MEL-5 melanoma is 81.2%; in the test with UACC-62 melanoma, 85.5%; with LOX IMVI melanoma it was 4.64% (active); in the test with SK-MEL-28 melanoma, 98.6%; in the test with SK-MEL-2 melanoma, 72.4%; with EKVX NSCLC it was 118%. The growth in the test with SN12C renal is 68.9%; in the test with UO-31 renal, 85.9%; in the test on TK-10 renal, 71.6%; in the test on ACHN renal, 79.2%; with CAKI-1 renal it was 107%; in the test with A498 renal it was 128%. Further, the growth is 4.32% (active) in the test with CCRF-CEM leukemia and 3.95% (active) in the test on MOLT-4 leukemia.

For `O=C1OCC2=C1C(c1cccc([N+](=O)[O-])c1)c1cc3c(cc1N2CCO)CCC3` (stereo not given), the growth was 9.41% (active) with HCT-15 colon; 3.43% (active) with HT29 colon; 41.9% in the test with SNB-75 CNS; 25% in the test on SNB-19 CNS; 13.8% in the test with U251 CNS; 21.7% with PC-3 prostate. Besides, the growth in the test on SK-MEL-5 melanoma was 1.24% (active); with UACC-62 melanoma, 43.9%; in the test with LOX IMVI melanoma it was 20.5%; in the test with SK-MEL-28 melanoma, 53.7%; in the test with SK-MEL-2 melanoma, 17.7%; in the test on EKVX NSCLC, 36.8%. For the same compound, the growth in the test with SN12C renal is 36.3%; in the test on UO-31 renal, 39%; with TK-10 renal it was 60.1%; in the test with ACHN renal, 27.5%; in the test with CAKI-1 renal, 31%; with A498 renal, -5.04% (active). The growth with CCRF-CEM leukemia was 7.25% (active); in the test with MOLT-4 leukemia, 14%.

(Values after PubChem BioAssay (NCI).)
